# eIF4E-4G inh – inhibitors of eIF4E and eIF4G interaction in translation initiation. P63073+Q04637. TR-FRET eIF4E-eIF4GI(517-606) binding, 2 h. inhibition, % at 21.7 µM. 220,000 compounds, 0.37% hits. AID 782;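 active = inhibition above about 30%, limit read from the data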;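 note: 0% = full FRET control wells and 100% = background wells lacking eIF4GI fragment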
# MLLE-PAM2 inh – blocks PAM2 peptide binding to the PABP1 MLLE domain; GST-MLLE / FITC-PAM2 fluorescence polarization; inhibition, % at 20 µM; 360,000 compounds, 0.36% hits; in the data active = inhibition above about 35%, passing the limit was not always enough;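 note: plate controls were DMSO wells with GST-MLLE for no effect and wells lacking GST-MLLE protein for full effect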
# PABP polyA inh – PABP-poly(A) binding inhibition; calls only at 35 µM; P11940; PABP-poly(A) RNA binding, fluorescence polarization; 290,000 compounds, 1% hits; AID 2014;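 note: calls also rest on retests at 20 µM and on dose response follow-up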
# EBV gp42 block – blocks Epstein-Barr virus glycoprotein 42 binding. Q1HVG2. Fluorescence polarization binding assay, mP read-out. inhibition, % (tested at 21.74 µM). 220,000 compounds, 0.42% hits. AID 1085; in the data active = inhibition above about 50%
# eIF4H inh – inhibitors of RNA binding by human eIF4H; Q15056; eIF4H fluorescence polarization binding assay; inhibition, % at 35 µM; 290,000 compounds, 0.94% hits; AID 2012;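 note: calls also rest on retests at 20 µM and on dose response follow-up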
# * = called active by the depositor; i = inactive; u = inconclusive; x = no result given; + = active, no number; [ ] = remark or other dose. Shown are actives, neighbours in structure and some others; about 1.7% of the full set was active somewhere. Unless noted, the rule behind the calls is not given here.
SMILES,eIF4E-4G inh,MLLE-PAM2 inh,PABP polyA inh,EBV gp42 block,eIF4H inh
COc1ccc(OC(=O)N(C)C[C@@H]2OCc3ccccc3-c3c(n(C)c4ccccc34)C(=O)N([C@H](C)CO)C[C@@H]2C)cc1,x,-3.5,x,x,x
Cc1cc(/C=C2\C(=O)NC(=O)N(c3ccc(Cl)cc3)C2=O)c(C)n1C,3.1,-25.0,i,-28.9,55.2
N=Cc1c(O)n(-c2cccc(Cl)c2)c(=O)[nH]c1=O,-1.6,9.6,i,-16.0,-0.5
Cc1cccc(N2C(=O)NC(=O)/C(=C/c3cc4c(cc3[N+](=O)[O-])OCO4)C2=O)c1,3.5,154.6,i,83.2*,92.2
O=C(O)c1ccc2c(c1)C1C(Cl)C(Sc3ccccc3[N+](=O)[O-])CC1C(c1cccc([N+](=O)[O-])c1)N2 (configuration not stated),1.2,13.3,i,14.8,99.2
Cc1nc(CCl)cc(=O)[nH]1,0.0,-4.3,i,-1.9,-6.1
CCCCC(=O)N/N=C/c1c(O)n(Cc2ccco2)c(=O)[nH]c1=O,-0.3,-34.9,+,-10.8,85.8
C[C@]1(O)CCC2C3CC[C@H]4C[C@@H](OC(=O)[C@@H](N)CCCCN)CC[C@]4(C)C3CC[C@@]21C (some centres not stated),x,0.8,x,x,x
CN1CCN(C(=O)COc2ccc(S(=O)(=O)Nc3ccc(Cl)cc3)cc2)CC1,x,0.3,x,x,x
Cc1ccc(N2C(=O)NC(=O)/C(=C\c3cnc(-c4ccccc4)nc3)C2=O)cc1,2.6,-1.7,i,-23.1,57.5*
O=c1[nH]c(=O)n(Cc2ccccc2)c(O)c1/C=C1\C=Nc2ccccc21,10.0,-93.0,i,89.9*,u
Cc1ccc(/C=C2/C(=O)NC(=O)N(C)C2=O)cc1,1.0,15.3,+,-5.5,u
